Data from PubChem BioAssay (NCI).
Compounds without any hit were thinned out: in the full panel of roughly 83,000, 20% have a hit.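 Testing used 96-well plates and a 48-hour single-concentration exposure. Example: -40 means 40% of the starting cells died.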 Unmarked numbers belong to inactive results. Calls of active or inactive are those of the source. Rule for the calls: active = growth percent below 10; inactive = the rest.

Columns and labels:
Assay in all cases: NCI-60 one-dose screen, 48 h (100 = growth as untreated, 0 = no growth, -100 = all killed)
Settings in all cases: 10 µM unless noted
NCI-H23 lung = test system: NCI-H23 lung
NCI-H226 lung = test system: NCI-H226 lung
NCI-H322M lung = test system: NCI-H322M lung
HOP-62 NSCLC = test system: HOP-62 NSCLC
NCI-H460 lung = test system: NCI-H460 lung
HOP-92 NSCLC = test system: HOP-92 NSCLC
NCI-H522 lung = test system: NCI-H522 lung
A549/ATCC NSCLC = test system: A549/ATCC NSCLC
786-0 renal = test system: 786-0 renal
COLO 205 colon = test system: COLO 205 colon
DU-145 prostate = test system: DU-145 prostate
K-562 leukemia = test system: K-562 leukemia
MALME-3M melanoma = test system: MALME-3M melanoma
MDA-MB-231 breast = test system: MDA-MB-231 breast
RXF 393 renal = test system: RXF 393 renal
SF-268 CNS = test system: SF-268 CNS
SF-295 CNS = test system: SF-295 CNS
SF-539 CNS = test system: SF-539 CNS
UACC-257 melanoma = test system: UACC-257 melanoma
M14 melanoma = test system: M14 melanoma

SMILES	growth (NCI-H23 lung)	growth (NCI-H226 lung)	growth (NCI-H322M lung)	growth (HOP-62 NSCLC)	growth (NCI-H460 lung)	growth (HOP-92 NSCLC)	growth (NCI-H522 lung)	growth (A549/ATCC NSCLC)	growth (786-0 renal)	growth (COLO 205 colon)	growth (DU-145 prostate)	growth (K-562 leukemia)	growth (MALME-3M melanoma)	growth (MDA-MB-231 breast)	growth (RXF 393 renal)	growth (SF-268 CNS)	growth (SF-295 CNS)	growth (SF-539 CNS)	growth (UACC-257 melanoma)	growth (M14 melanoma)
NS(=O)(=O)c1ccc(Nc2nc(N/N=C/c3cc(Br)c(O)c(Br)c3)nc(Nc3ccccc3)n2)cc1	27.7%	54.7%	37.6%	27%	99.8%	-4.41% (active)	49.4%	97.6%	25.1%	88%	50.6%	14.3%	42%	-0.169% (active)	54%	21%	43.8%	-25.8% (active)	97.4%	59.4%
O=C(c1ccc(Cl)cc1)C1[C@H](c2ccccc2Cl)[C@@H](c2ccccc2)NC12C(=O)Nc1ccc(Cl)cc12 (stereo not given in full)	-70.1% (active)	-86.1% (active)	-22.1% (active)	-72.4% (active)	-69.2% (active)	-75.6% (active)	-50.6% (active)	-23% (active)	-54.5% (active)	-91.4% (active)	-28.5% (active)	-45.1% (active)	-39.5% (active)	-96.1% (active)	-93.1% (active)	-36.6% (active)	-85.9% (active)	-78.4% (active)	-15.5% (active)	-82.9% (active)
COc1cc(C2C(C(=O)OCc3ccccc3)=C(C)Nc3nc4ccccc4n32)cc(OC)c1OC (stereo not given)	45.8%	-37.3% (active)	40.9%	31.1%	16%	-0.272% (active)	-7% (active)	34.9%	-66.1% (active)	52.5%	59.3%	20.7%	-16.7% (active)	-26.7% (active)	-39.6% (active)	15.1%	3.38% (active)	-44.5% (active)	30.2%	27.1%
CC(C)C[C@H](NC(=O)[C@@H]1CCCCCCCCCCC(=O)N[C@@H](CC(=O)N2CCC[C@@H]2C2CCCC2)C(=O)N1)B(O)O	-83.3% (active)	-33.3% (active)	-59.8% (active)	-14.7% (active)	0.61% (active)	-63.2% (active)	-49.1% (active)	1.48% (active)	-43.8% (active)	-64.6% (active)	6.72% (active)	0.735% (active)	-75.1% (active)	-72.4% (active)	-84.8% (active)	4.67% (active)	-93.4% (active)	-44.8% (active)	-31% (active)	-48.2% (active)
